According to PubChem BioAssay (Tox21):
Unmarked numbers belong to inactive results. Results filed as inconclusive are left out. Where a call stands in place of a potency, no number is given. Calls of active or inactive are those of the source. The call rests on the fitted dose curve.

Molecular target: Acetylcholinesterase (Homo sapiens) (UniProt P22303)
Experiment: Acetylcholinesterase (AChE) small molecule antagonists: colormetric cell-based qHTS assay (AID 1347395); further: nearly all actives have a fitted effect of over 30% in size
Details: SH-SY5Y cells AChE activity, colorimetric (Ellman); series mostly up to 115 µM
Summary of the method: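 After overnight attachment at 37 C, SH-SY5Y cells get 30 min compound exposure; detection cocktail (acetylthiocholine, DTNB) then incubates 90 min at 37 C, and absorbance reflects AChE-generated thiocholine.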

Acetylcholinesterase (Homo sapiens), sequence (P22303 whole entry, looked up): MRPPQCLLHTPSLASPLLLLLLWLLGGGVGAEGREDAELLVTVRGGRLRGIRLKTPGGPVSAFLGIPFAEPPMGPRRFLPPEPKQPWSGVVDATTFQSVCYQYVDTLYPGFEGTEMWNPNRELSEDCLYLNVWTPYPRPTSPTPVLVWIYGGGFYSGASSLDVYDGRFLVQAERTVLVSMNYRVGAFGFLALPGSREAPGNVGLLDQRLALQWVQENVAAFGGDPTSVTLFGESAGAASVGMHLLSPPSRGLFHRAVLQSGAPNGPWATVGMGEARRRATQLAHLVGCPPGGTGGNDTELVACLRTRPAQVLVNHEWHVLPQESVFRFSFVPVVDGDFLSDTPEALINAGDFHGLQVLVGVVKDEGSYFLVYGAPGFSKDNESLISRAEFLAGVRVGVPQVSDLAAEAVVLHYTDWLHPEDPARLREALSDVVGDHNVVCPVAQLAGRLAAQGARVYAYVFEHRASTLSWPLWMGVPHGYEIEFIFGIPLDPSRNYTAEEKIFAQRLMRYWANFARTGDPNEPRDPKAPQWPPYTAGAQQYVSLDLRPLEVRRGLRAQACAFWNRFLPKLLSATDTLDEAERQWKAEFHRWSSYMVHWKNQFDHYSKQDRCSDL

SMILES	Potency
Nc1ccc(S(=O)(=O)O)cc1	inactive
Cc1cccc2sc(N)nc12	inactive
CC(C)OC(=O)c1ccccc1	inactive
Nc1c(I)cc(I)c(C(=O)N(CCC(=O)O)c2ccccc2)c1I	inactive
CCCCOC(=O)COc1ccc(Cl)cc1Cl	inactive
CC(COCC(C)OC(=O)c1ccccc1)OC(=O)c1ccccc1 (stereo not given)	inactive
O=C(Nc1cccc(Cl)c1)OCC#CCCl	inactive
CCOc1ccc([N+](=O)[O-])cc1	inactive
CCOC(=O)NNc1ccc(N(CC)CC(C)O)nn1 (stereo not given)	inactive
CCCCC/C(C=O)=C\c1ccccc1	inactive
CCCCCCCC(=O)Oc1c(Br)cc(C#N)cc1Br	inactive
CC(C)(C)OC(=O)c1cccc(N)c1	inactive
C=CC(O)CCCCC (stereo not given)	inactive
CCC(=O)OC/C=C/c1ccccc1	inactive
CCCCCCCCCCCCS	inactive

Molecular target: Acetylcholinesterase (Homo sapiens) (UniProt P22303)
Experiment: Acetylcholinesterase (AChE) small molecule antagonists: enzyme-based qHTS assay (AID 1347397); further: nearly all actives have a fitted effect of over 55% in size
Details: Potency: AChE enzyme activity inhibition; outcome: AChE enzyme activity inhibition; series mostly up to 115 µM
Summary of the method: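 Absorbance-based detection of thiocholine with DTNB served as the read-out. Recombinant human AChE was exposed to compound for 30 min at RT before a 10 min RT incubation with acetylthiocholine.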

SMILES	Potency	activity change, negative = inhibition
CC(=O)c1ccccc1[N+](=O)[O-]	inactive	
Cc1ccc(C(C)(C)C)c(O)c1	inactive	
C=C(C)C(=O)OCCNC(C)(C)C	inactive	
COc1cc(C=O)ccc1OC(=O)C(C)C	inactive	
Oc1cccc(O)c1	inactive	
C[C@@H]1NC(=O)[C@@H](N)CNC(=O)[C@H](C2CCNC(N)=N2)NC(=O)/C(=C/NC(N)=O)NC(=O)[C@H](CNC(=O)C[C@@H](N)CCCN)NC1=O (stereo not given in full)		-0.97% [at 0.435 µM]
Cl[Si](Cl)(c1ccccc1)c1ccccc1	inactive	
CCCCC(CC)C(=O)OCCOCCOCCOCCOC(=O)C(CC)CCCC (stereo not given)	inactive	
N[C@@H](Cc1cc(I)c(Oc2ccc(O)c(I)c2)c(I)c1)C(=O)O	inactive	
CC1=C(O)C(=O)CO1	inactive	
OCCNCCO	inactive	
C[C@@H](N)C(=O)O	inactive	
O=C(O)c1cccc(Oc2ccccc2)c1	inactive	
C=C(C)C(=O)OCCCCCCCCCCCCCCCCCC		0.946% [at 23.6 µM]
N#Cc1ccc(C(=O)O)cc1	inactive	
CCOCCO	inactive	
OCCOCC#CCOCCO	inactive	
C/C=C(/C(=C/C)c1ccc(O)cc1)c1ccc(O)cc1	inactive	
CCCCCCCC/C=C\CCCCCCCC(=O)O	inactive	
COc1ccc(-c2cc(C(F)F)nn2-c2ccc(S(N)(=O)=O)cc2)cc1F	inactive	

SMILES	Potency	activity change, negative = inhibition
O=C(Oc1ccccc1)c1ccccc1O	inactive	
O=Cc1cc2ccccc2o1	inactive	
COC(=O)c1ccccc1C	inactive	
Cc1ccc(O)c2ncccc12	inactive	
C=C(CC)C(=O)c1ccc(OCC(=O)O)c(Cl)c1Cl	inactive	
Nc1ccc(S(=O)(=O)O)cc1	inactive	
Cc1cccc2sc(N)nc12	inactive	
CC(C)OC(=O)c1ccccc1	inactive	
Nc1c(I)cc(I)c(C(=O)N(CCC(=O)O)c2ccccc2)c1I	inactive	
CCCCOC(=O)COc1ccc(Cl)cc1Cl	inactive	
CC(COCC(C)OC(=O)c1ccccc1)OC(=O)c1ccccc1 (stereo not given)	inactive	
O=C(Nc1cccc(Cl)c1)OCC#CCCl	inactive	
CCOc1ccc([N+](=O)[O-])cc1	inactive	
CCOC(=O)NNc1ccc(N(CC)CC(C)O)nn1 (stereo not given)	inactive	
CCCCC/C(C=O)=C\c1ccccc1	inactive	
CCCCCCCC(=O)Oc1c(Br)cc(C#N)cc1Br	inactive	
CC(C)(C)OC(=O)c1cccc(N)c1	inactive	
C=CC(O)CCCCC (stereo not given)	inactive	
CCC(=O)OC/C=C/c1ccccc1	inactive	
CCCCCCCCCCCCS	inactive	

Molecular target: Acetylcholinesterase (Homo sapiens) (UniProt P22303)
Experiment: Acetylcholinesterase (AChE) small molecule antagonists: fluorescence cell-based qHTS assay (AID 1347398); further: nearly all actives have a fitted effect of over 50% in size
Details: SH-SY5Y cells; Potency: AChE activity; outcome: AChE activity; series mostly up to 115 µM
Summary of the method: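 Fluorimetric cell-based assay: intact SH-SY5Y cells, 30 min compound preincubation at 37 C, acetylthiocholine substrate with thiol probe Thiolite Green, 40 min RT development, fluorescence 490/520 nm.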

SMILES	Potency	activity change, negative = inhibition
CC(=O)c1ccccc1[N+](=O)[O-]	inactive	
Cc1ccc(C(C)(C)C)c(O)c1	inactive	
C=C(C)C(=O)OCCNC(C)(C)C	inactive	
COc1cc(C=O)ccc1OC(=O)C(C)C	inactive	
Oc1cccc(O)c1	inactive	
C[C@@H]1NC(=O)[C@@H](N)CNC(=O)[C@H](C2CCNC(N)=N2)NC(=O)/C(=C/NC(N)=O)NC(=O)[C@H](CNC(=O)C[C@@H](N)CCCN)NC1=O (stereo not given in full)		6.12% [at 0.439 µM]
Cl[Si](Cl)(c1ccccc1)c1ccccc1	inactive	
CCCCC(CC)C(=O)OCCOCCOCCOCCOC(=O)C(CC)CCCC (stereo not given)	inactive	
N[C@@H](Cc1cc(I)c(Oc2ccc(O)c(I)c2)c(I)c1)C(=O)O	inactive	
CC1=C(O)C(=O)CO1	inactive	
OCCNCCO	inactive	
C[C@@H](N)C(=O)O	inactive	
O=C(O)c1cccc(Oc2ccccc2)c1	inactive	
C=C(C)C(=O)OCCCCCCCCCCCCCCCCCC		2.72% [at 23.8 µM]
N#Cc1ccc(C(=O)O)cc1	inactive	
CCOCCO	inactive	
OCCOCC#CCOCCO	inactive	
C/C=C(/C(=C/C)c1ccc(O)cc1)c1ccc(O)cc1	inactive	
CCCCCCCC/C=C\CCCCCCCC(=O)O	inactive	
COc1ccc(-c2cc(C(F)F)nn2-c2ccc(S(N)(=O)=O)cc2)cc1F	inactive	

SMILES	Potency	activity change, negative = inhibition
O=C(Oc1ccccc1)c1ccccc1O	inactive	
O=Cc1cc2ccccc2o1	inactive	
COC(=O)c1ccccc1C	inactive	
Cc1ccc(O)c2ncccc12	inactive	
C=C(CC)C(=O)c1ccc(OCC(=O)O)c(Cl)c1Cl	inactive	
Nc1ccc(S(=O)(=O)O)cc1	inactive	
Cc1cccc2sc(N)nc12	inactive	
CC(C)OC(=O)c1ccccc1	inactive	
Nc1c(I)cc(I)c(C(=O)N(CCC(=O)O)c2ccccc2)c1I	inactive	
CCCCOC(=O)COc1ccc(Cl)cc1Cl	inactive	
CC(COCC(C)OC(=O)c1ccccc1)OC(=O)c1ccccc1 (stereo not given)	inactive	
O=C(Nc1cccc(Cl)c1)OCC#CCCl	inactive	
CCOc1ccc([N+](=O)[O-])cc1	inactive	
CCOC(=O)NNc1ccc(N(CC)CC(C)O)nn1 (stereo not given)	inactive	
CCCCC/C(C=O)=C\c1ccccc1	inactive	
CCCCCCCC(=O)Oc1c(Br)cc(C#N)cc1Br	inactive	
CC(C)(C)OC(=O)c1cccc(N)c1	inactive	
C=CC(O)CCCCC (stereo not given)	inactive	
CCC(=O)OC/C=C/c1ccccc1	inactive	
CCCCCCCCCCCCS	inactive	
